# ± gives the standard deviation of the averaged measurements.
# Experiments:
# Test in all cases: promoter activity interaction Z-score (Lux/OD deviation from empty-vector control); higher = stronger promoter induction by the compound
# [1] = system: E. coli BW25113 acrABp lux reporter
# In short: (§1)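 Low-copy luxCDABE promoter reporters were carried by E. coli BW25113, either wild type or lacking one of three genes, grown in 40 µl LB Lennox in 384-well plates at 37°C. Each compound was run at four 1:2 dilutions in biological duplicates, with OD600 and luminescence read every 30 min for 12 h. Integration used 0–8 h for wild type and 1–9 h for deletion strains, and wells under 10% of the median growth value were removed. Luminescence normalised to growth was fitted against a control, and the Z-transformed residual is the score.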
# [2] = system: E. coli BW25113 marRABp lux reporter
# In short: as §1
# [3] = system: E. coli BW25113 micFp lux reporter
# In short: as §1
# [4] = system: E. coli BW25113 ompFp lux reporter
# In short: as §1
# [5] = system: E. coli BW25113 robp lux reporter
# In short: as §1
# [6] = system: E. coli BW25113 soxSp lux reporter
# In short: as §1
# [7] = system: E. coli BW25113 tolCp lux reporter
# In short: as §1
# [8] = 0.063 µg/ml, genetic background: wild type
# [9] = 0.063 µg/ml, genetic background: ΔmarA
# [10] = 0.063 µg/ml, genetic background: Δrob
# [11] = 0.063 µg/ml, genetic background: ΔsoxS
# [12] = 0.13 µg/ml, genetic background: wild type
# [13] = 0.13 µg/ml, genetic background: ΔmarA
# [14] = 0.13 µg/ml, genetic background: Δrob
# [15] = 0.13 µg/ml, genetic background: ΔsoxS
# [16] = 0.25 µg/ml, genetic background: wild type
# [17] = 0.25 µg/ml, genetic background: ΔmarA
# [18] = 0.25 µg/ml, genetic background: Δrob
# [19] = 0.25 µg/ml, genetic background: ΔsoxS
# [20] = 0.51 µg/ml, genetic background: wild type
# [21] = 0.51 µg/ml, genetic background: ΔmarA
# [22] = 0.51 µg/ml, genetic background: Δrob
# [23] = 0.51 µg/ml, genetic background: ΔsoxS
structure (smiles),measurement,setting,value
N=C(NCCCCCCNC(=N)NC(=N)Nc1ccc(Cl)cc1)NC(=N)Nc1ccc(Cl)cc1 [Chlorhexidine],promoter activity interaction Z-score,[1]; [8],0.528 ± 0.15
same,promoter activity interaction Z-score,[1]; [9],0.456 ± 1.1
same,promoter activity interaction Z-score,[1]; [10],-0.0468 ± 0.34
same,promoter activity interaction Z-score,[1]; [11],-0.413 ± 0.67
same,promoter activity interaction Z-score,[1]; [12],0.229 ± 0.18
same,promoter activity interaction Z-score,[1]; [13],-0.312 ± 0.48
same,promoter activity interaction Z-score,[1]; [14],-0.0734 ± 0.14
same,promoter activity interaction Z-score,[1]; [15],0.339 ± 0.46
same,promoter activity interaction Z-score,[1]; [16],0.27 ± 0.26
same,promoter activity interaction Z-score,[1]; [17],-0.147 ± 0.57
same,promoter activity interaction Z-score,[1]; [18],0.135 ± 0.15
same,promoter activity interaction Z-score,[1]; [19],0.108 ± 0.19
same,promoter activity interaction Z-score,[1]; [20],-0.0541 ± 0.33
same,promoter activity interaction Z-score,[1]; [21],0.0169 ± 0.15
same,promoter activity interaction Z-score,[1]; [22],0.0299 ± 0.11
same,promoter activity interaction Z-score,[1]; [23],0.236 ± 0.23
same,promoter activity interaction Z-score,[2]; [8],-0.0555 ± 0.078
same,promoter activity interaction Z-score,[2]; [9],0.0409 ± 0.0035
same,promoter activity interaction Z-score,[2]; [10],0.173 ± 0.2
same,promoter activity interaction Z-score,[2]; [11],0.0219 ± 0.055
same,promoter activity interaction Z-score,[2]; [12],-0.193 ± 0.069
same,promoter activity interaction Z-score,[2]; [13],-0.0353 ± 0.43
same,promoter activity interaction Z-score,[2]; [14],0.0384 ± 0.087
same,promoter activity interaction Z-score,[2]; [15],0.0405 ± 0.19
same,promoter activity interaction Z-score,[2]; [16],0.0425 ± 0.12
same,promoter activity interaction Z-score,[2]; [17],-0.101 ± 0.24
same,promoter activity interaction Z-score,[2]; [18],0.121 ± 0.2
same,promoter activity interaction Z-score,[2]; [19],0.165 ± 0.33
same,promoter activity interaction Z-score,[2]; [20],-0.283 ± 0.1
same,promoter activity interaction Z-score,[2]; [21],0.127 ± 0.37
same,promoter activity interaction Z-score,[2]; [22],-0.0583 ± 0.11
same,promoter activity interaction Z-score,[2]; [23],0.00237 ± 0.085
same,promoter activity interaction Z-score,[3]; [8],-0.138 ± 0.035
same,promoter activity interaction Z-score,[3]; [9],0.119 ± 0.018
same,promoter activity interaction Z-score,[3]; [10],-0.0387 ± 0.0014
same,promoter activity interaction Z-score,[3]; [11],-0.423 ± 0.21
same,promoter activity interaction Z-score,[3]; [12],-0.207 ± 0.061
same,promoter activity interaction Z-score,[3]; [13],-0.0564 ± 0.12
same,promoter activity interaction Z-score,[3]; [14],-0.0382 ± 0.027
same,promoter activity interaction Z-score,[3]; [15],-0.0137 ± 0.079
same,promoter activity interaction Z-score,[3]; [16],0.112 ± 0.098
same,promoter activity interaction Z-score,[3]; [17],-0.0647 ± 0.035
same,promoter activity interaction Z-score,[3]; [18],-0.172 ± 0.038
same,promoter activity interaction Z-score,[3]; [19],-0.0807 ± 0.32
same,promoter activity interaction Z-score,[3]; [20],-0.4228 ± 0.0029
same,promoter activity interaction Z-score,[3]; [21],-0.153 ± 0.15
same,promoter activity interaction Z-score,[3]; [22],-0.204 ± 0.03
same,promoter activity interaction Z-score,[3]; [23],0.196 ± 0.032
same,promoter activity interaction Z-score,[4]; [8],0.348 ± 0.12
same,promoter activity interaction Z-score,[4]; [9],0.307 ± 0.032
same,promoter activity interaction Z-score,[4]; [10],0.502 ± 0.096
same,promoter activity interaction Z-score,[4]; [11],0.129 ± 0.63
same,promoter activity interaction Z-score,[4]; [12],0.528 ± 0.026
same,promoter activity interaction Z-score,[4]; [13],-0.185 ± 0.099
same,promoter activity interaction Z-score,[4]; [14],0.2991 ± 0.00077
same,promoter activity interaction Z-score,[4]; [15],0.714 ± 0.18
same,promoter activity interaction Z-score,[4]; [16],0.176 ± 0.12
same,promoter activity interaction Z-score,[4]; [17],0.161 ± 0.18
same,promoter activity interaction Z-score,[4]; [18],0.332 ± 0.15
same,promoter activity interaction Z-score,[4]; [19],0.376 ± 0.19
same,promoter activity interaction Z-score,[4]; [20],0.552 ± 0.14
same,promoter activity interaction Z-score,[4]; [21],0.909 ± 0.66
same,promoter activity interaction Z-score,[4]; [22],0.866 ± 0.037
same,promoter activity interaction Z-score,[4]; [23],1.02 ± 0.32
same,promoter activity interaction Z-score,[5]; [8],0.375 ± 0.078
same,promoter activity interaction Z-score,[5]; [9],0.214 ± 0.35
same,promoter activity interaction Z-score,[5]; [10],0.423 ± 0.27
same,promoter activity interaction Z-score,[5]; [11],0.406 ± 0.057
same,promoter activity interaction Z-score,[5]; [12],0.674 ± 0.55
same,promoter activity interaction Z-score,[5]; [13],-0.0996 ± 0.54
same,promoter activity interaction Z-score,[5]; [14],0.374 ± 0.39
same,promoter activity interaction Z-score,[5]; [15],0.814 ± 0.61
same,promoter activity interaction Z-score,[5]; [16],0.416 ± 0.24
same,promoter activity interaction Z-score,[5]; [17],-0.53 ± 0.44
same,promoter activity interaction Z-score,[5]; [18],0.48 ± 0.31
same,promoter activity interaction Z-score,[5]; [19],0.422 ± 0.89
same,promoter activity interaction Z-score,[5]; [20],-0.214 ± 0.33
same,promoter activity interaction Z-score,[5]; [21],0.504 ± 0.37
same,promoter activity interaction Z-score,[5]; [22],0.258 ± 0.6
same,promoter activity interaction Z-score,[5]; [23],0.18 ± 0.19
same,promoter activity interaction Z-score,[6]; [8],-0.0504 ± 0.14
same,promoter activity interaction Z-score,[6]; [9],0.0857 ± 0.028
same,promoter activity interaction Z-score,[6]; [10],0.21 ± 0.1
same,promoter activity interaction Z-score,[6]; [11],0.0523 ± 0.26
same,promoter activity interaction Z-score,[6]; [12],0.0248 ± 0.062
same,promoter activity interaction Z-score,[6]; [13],0.0401 ± 0.18
same,promoter activity interaction Z-score,[6]; [14],-0.0238 ± 0.042
same,promoter activity interaction Z-score,[6]; [15],0.276 ± 0.16
same,promoter activity interaction Z-score,[6]; [16],0.0242 ± 0.039
same,promoter activity interaction Z-score,[6]; [17],0.138 ± 0.13
same,promoter activity interaction Z-score,[6]; [18],0.236 ± 0.22
same,promoter activity interaction Z-score,[6]; [19],0.165 ± 0.005
same,promoter activity interaction Z-score,[6]; [20],-0.166 ± 0.08
same,promoter activity interaction Z-score,[6]; [21],0.198 ± 0.063
same,promoter activity interaction Z-score,[6]; [22],-0.014 ± 0.063
same,promoter activity interaction Z-score,[6]; [23],-0.0376 ± 0.072
same,promoter activity interaction Z-score,[7]; [8],0.313 ± 0.44
same,promoter activity interaction Z-score,[7]; [9],0.0546 ± 1.2
same,promoter activity interaction Z-score,[7]; [10],0.212 ± 0.98
same,promoter activity interaction Z-score,[7]; [11],0.135 ± 0.81
same,promoter activity interaction Z-score,[7]; [12],0.112 ± 0.076
same,promoter activity interaction Z-score,[7]; [13],-0.214 ± 1.4
same,promoter activity interaction Z-score,[7]; [14],-0.155 ± 0.64
same,promoter activity interaction Z-score,[7]; [15],0.18 ± 2
same,promoter activity interaction Z-score,[7]; [16],-0.564 ± 0.81
same,promoter activity interaction Z-score,[7]; [17],-0.365 ± 0.86
same,promoter activity interaction Z-score,[7]; [18],0.568 ± 0.35
same,promoter activity interaction Z-score,[7]; [19],0.574 ± 0.065
same,promoter activity interaction Z-score,[7]; [20],-0.539 ± 0.4
same,promoter activity interaction Z-score,[7]; [21],0.431 ± 0.064
same,promoter activity interaction Z-score,[7]; [22],-0.613 ± 0.62
same,promoter activity interaction Z-score,[7]; [23],0.378 ± 0.96

# Source: the supplement of paper PMC12282887
